What all share (experiment): DAPPL (digital affinity profiling via proximity ligation, sequencing); 10 mM Tris-HCl pH 7.5, 50 mM NaCl, 1 mM DTT, 4% glycerol, room temperature, 30 min; GST-TFs on glutathione beads, 16-mer random dsDNA library, 0.1% formaldehyde crosslink after washing; high values mean tight binding
One test addresses T1, FLI1 (Homo sapiens, UniProt Q01543 1-452).
T1 sequence: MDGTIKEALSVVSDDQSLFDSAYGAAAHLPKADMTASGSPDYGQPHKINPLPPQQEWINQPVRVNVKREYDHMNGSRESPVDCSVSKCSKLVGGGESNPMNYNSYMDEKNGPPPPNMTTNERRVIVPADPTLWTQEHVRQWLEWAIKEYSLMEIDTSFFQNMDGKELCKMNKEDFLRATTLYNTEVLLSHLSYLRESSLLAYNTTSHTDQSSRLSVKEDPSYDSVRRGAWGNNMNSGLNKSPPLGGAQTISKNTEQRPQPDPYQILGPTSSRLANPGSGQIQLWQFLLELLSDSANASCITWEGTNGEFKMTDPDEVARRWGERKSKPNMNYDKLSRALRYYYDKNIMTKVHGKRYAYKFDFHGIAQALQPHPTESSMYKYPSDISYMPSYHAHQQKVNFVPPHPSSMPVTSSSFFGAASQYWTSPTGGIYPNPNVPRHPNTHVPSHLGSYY
The note with it: protein: recombinant; tags: N-terminal GST; dsDNA, one strand shown. In a few lines: (§1)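 In yeast, human transcription factors were expressed with a GST fusion, then pulled down on glutathione beads and given DNA barcodes. Pooled with a tag-only sample, they were exposed to 200 nmole of a 16-mer random double-stranded DNA library (Tris/NaCl/DTT/glycerol buffer, room temperature, 30 min), washed, crosslinked with 0.1% formaldehyde, proximity-ligated using BsaI/T4 ligase for 1 h at 37 °C, PCR-amplified and read on an Illumina NextSeq500. Each hexamer's frequency of reads for a factor, divided by the matching frequency for the tag-only sample, gives the binding signal.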

Another test addresses T2, ELK1 (Homo sapiens, UniProt P19419 1-428).
T2 sequence: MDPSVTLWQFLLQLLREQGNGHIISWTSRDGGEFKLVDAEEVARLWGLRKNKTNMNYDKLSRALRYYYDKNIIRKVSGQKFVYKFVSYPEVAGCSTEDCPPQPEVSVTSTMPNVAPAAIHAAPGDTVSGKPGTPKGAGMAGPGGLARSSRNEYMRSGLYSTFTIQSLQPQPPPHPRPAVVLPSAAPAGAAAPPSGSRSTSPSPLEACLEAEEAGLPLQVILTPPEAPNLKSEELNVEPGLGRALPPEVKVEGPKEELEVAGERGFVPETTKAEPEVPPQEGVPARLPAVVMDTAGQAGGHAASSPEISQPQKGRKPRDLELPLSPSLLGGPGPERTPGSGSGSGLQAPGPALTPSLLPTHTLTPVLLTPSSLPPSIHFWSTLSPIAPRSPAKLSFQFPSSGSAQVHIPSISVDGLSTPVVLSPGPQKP
The note with it: protein: recombinant; tags: N-terminal GST; dsDNA, one strand shown. In a few lines:
as §1

For another test, the target named is T3, GABPA (Homo sapiens, UniProt Q06546 1-454).
T3 sequence: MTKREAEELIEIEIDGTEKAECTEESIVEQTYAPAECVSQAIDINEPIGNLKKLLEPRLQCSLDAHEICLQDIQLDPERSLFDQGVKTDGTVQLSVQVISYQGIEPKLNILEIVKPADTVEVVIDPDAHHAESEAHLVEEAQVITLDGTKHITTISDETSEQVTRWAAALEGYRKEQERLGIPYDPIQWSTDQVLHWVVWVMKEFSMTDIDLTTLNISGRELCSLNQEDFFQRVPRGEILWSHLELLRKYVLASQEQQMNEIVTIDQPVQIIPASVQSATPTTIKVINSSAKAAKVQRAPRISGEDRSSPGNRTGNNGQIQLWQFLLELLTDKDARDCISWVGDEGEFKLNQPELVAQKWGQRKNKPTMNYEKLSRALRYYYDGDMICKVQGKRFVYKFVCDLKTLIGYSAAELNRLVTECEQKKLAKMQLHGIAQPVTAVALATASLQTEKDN
The note with it: protein: recombinant; tags: N-terminal GST; dsDNA, one strand shown. The method in brief:
as §1

Another test concerns the target T4, ERG (Homo sapiens, UniProt P11308 1-479).
T4 sequence: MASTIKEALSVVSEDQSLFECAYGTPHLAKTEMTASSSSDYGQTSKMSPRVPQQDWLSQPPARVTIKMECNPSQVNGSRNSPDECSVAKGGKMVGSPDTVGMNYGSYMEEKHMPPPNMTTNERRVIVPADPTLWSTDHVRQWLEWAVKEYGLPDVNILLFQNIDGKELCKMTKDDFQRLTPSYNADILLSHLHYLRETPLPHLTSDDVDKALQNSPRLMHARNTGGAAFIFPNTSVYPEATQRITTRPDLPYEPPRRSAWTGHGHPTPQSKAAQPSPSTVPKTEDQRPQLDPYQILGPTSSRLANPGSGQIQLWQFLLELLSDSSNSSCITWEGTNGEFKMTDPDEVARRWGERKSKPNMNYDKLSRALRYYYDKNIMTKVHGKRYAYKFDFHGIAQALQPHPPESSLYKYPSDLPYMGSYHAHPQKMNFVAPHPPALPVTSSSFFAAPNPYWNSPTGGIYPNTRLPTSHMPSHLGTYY
The note with it: protein: recombinant; tags: N-terminal GST; dsDNA, one strand shown. The method in brief:
as §1

A further test concerns the target ELF1 (Homo sapiens, UniProt P32519 1-619). The note with it: protein: recombinant; tags: N-terminal GST; dsDNA, one strand shown. The method in brief:
as §1

The target of another test is T5, EHF (Homo sapiens, UniProt Q9NZC4 1-300).
T5 sequence: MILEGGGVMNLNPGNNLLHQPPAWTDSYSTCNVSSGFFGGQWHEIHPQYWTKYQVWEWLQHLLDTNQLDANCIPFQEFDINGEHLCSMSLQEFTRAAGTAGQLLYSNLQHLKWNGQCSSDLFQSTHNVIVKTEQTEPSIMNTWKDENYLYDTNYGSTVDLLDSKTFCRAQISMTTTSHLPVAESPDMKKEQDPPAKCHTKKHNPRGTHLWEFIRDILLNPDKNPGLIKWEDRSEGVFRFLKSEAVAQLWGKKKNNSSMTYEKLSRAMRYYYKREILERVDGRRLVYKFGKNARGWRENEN
The note with it: protein: recombinant; tags: N-terminal GST; dsDNA, one strand shown. In a few lines: as §1

For a further test, the target named is SPI1 (Homo sapiens, UniProt P17947 1-270). The note with it: protein: recombinant; tags: N-terminal GST; dsDNA, one strand shown. In a few lines: as §1
The next test concerns the target SPIB (Homo sapiens, UniProt Q01892 1-262). The note with it: protein: recombinant; tags: N-terminal GST; dsDNA, one strand shown. The method in brief:
as §1

A further test has as its target T6, ELK3 (Homo sapiens, UniProt P41970 1-407).
T6 sequence: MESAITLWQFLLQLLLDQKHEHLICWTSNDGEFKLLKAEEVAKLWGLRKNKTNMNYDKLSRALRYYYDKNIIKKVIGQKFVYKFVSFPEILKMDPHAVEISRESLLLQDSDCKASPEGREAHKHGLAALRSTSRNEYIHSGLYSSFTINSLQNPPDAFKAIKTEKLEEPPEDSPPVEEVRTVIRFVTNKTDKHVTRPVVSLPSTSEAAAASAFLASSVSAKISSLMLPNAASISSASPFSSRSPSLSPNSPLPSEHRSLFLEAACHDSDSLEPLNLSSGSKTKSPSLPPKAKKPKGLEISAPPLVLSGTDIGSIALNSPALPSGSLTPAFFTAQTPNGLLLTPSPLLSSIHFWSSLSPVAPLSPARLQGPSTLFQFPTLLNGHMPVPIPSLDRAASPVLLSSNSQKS
The note with it: protein: recombinant; tags: N-terminal GST; dsDNA, one strand shown. In a few lines: as §1

The next test has as its target T7, FEV (Homo sapiens, UniProt Q99581 1-238).
T7 sequence: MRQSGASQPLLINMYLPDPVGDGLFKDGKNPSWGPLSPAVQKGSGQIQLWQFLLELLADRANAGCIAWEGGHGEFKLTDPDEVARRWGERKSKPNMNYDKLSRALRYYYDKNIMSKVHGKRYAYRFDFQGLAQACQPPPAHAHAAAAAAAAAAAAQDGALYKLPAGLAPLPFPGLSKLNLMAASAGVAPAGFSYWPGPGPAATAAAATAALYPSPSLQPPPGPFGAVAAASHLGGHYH
The note with it: protein: recombinant; tags: N-terminal GST; dsDNA, one strand shown. In a few lines: as §1

In the next test the target is ETV5 (Homo sapiens, UniProt P41161 1-510). The note with it: protein: recombinant; tags: N-terminal GST; dsDNA, one strand shown. The method in brief:
as §1

For another test, the target named is HSF1 (Homo sapiens, UniProt Q00613 1-529). The note with it: protein: recombinant; tags: N-terminal GST; chain copies: 3; dsDNA, one strand shown. In a few lines:
as §1

The target in a further test is T8, SPIC (Homo sapiens, UniProt Q8N5J4 1-248).
T8 sequence: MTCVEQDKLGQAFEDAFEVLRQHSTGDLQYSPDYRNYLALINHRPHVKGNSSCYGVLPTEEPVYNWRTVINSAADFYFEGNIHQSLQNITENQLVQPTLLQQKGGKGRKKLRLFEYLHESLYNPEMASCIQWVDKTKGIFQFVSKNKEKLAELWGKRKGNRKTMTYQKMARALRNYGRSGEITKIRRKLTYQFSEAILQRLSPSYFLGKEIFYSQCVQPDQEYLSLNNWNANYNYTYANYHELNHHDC
The note with it: protein: recombinant; tags: N-terminal GST; dsDNA, one strand shown. In a few lines:
as §1

A further test deals with ELF4 (Homo sapiens, UniProt Q99607 1-663). The note with it: protein: recombinant; tags: N-terminal GST; dsDNA, one strand shown. In a few lines: as §1
The target of a further test is T9, ELK4 (Homo sapiens, UniProt P28324-2 1-405).
T9 sequence: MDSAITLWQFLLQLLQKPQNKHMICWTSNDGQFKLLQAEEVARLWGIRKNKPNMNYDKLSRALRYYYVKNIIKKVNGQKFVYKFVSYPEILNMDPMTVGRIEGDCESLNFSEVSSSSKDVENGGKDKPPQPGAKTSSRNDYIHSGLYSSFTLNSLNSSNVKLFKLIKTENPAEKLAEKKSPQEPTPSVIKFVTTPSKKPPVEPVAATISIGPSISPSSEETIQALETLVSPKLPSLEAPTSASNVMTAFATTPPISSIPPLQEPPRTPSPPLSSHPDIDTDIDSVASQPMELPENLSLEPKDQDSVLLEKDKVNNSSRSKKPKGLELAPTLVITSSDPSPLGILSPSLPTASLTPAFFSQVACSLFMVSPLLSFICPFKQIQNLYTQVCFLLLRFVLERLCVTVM
The note with it: protein: recombinant; tags: N-terminal GST; dsDNA, one strand shown. In a few lines:
as §1

The target of another test is T10, ETV2 (Homo sapiens, UniProt O00321 1-342).
T10 sequence: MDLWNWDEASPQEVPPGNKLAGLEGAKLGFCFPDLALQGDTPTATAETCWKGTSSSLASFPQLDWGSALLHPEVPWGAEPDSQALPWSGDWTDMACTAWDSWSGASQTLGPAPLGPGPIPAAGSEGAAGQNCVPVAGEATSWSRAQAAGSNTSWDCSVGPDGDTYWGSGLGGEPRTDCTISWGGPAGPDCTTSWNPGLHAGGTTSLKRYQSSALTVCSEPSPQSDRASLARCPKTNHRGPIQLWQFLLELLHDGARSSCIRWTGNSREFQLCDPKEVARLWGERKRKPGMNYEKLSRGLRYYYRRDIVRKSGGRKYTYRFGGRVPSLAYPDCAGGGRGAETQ
The note with it: protein: recombinant; tags: N-terminal GST; dsDNA, one strand shown. In a few lines: as §1

The target of another test is T11, ELF3 (Homo sapiens, UniProt P78545 1-371).
T11 sequence: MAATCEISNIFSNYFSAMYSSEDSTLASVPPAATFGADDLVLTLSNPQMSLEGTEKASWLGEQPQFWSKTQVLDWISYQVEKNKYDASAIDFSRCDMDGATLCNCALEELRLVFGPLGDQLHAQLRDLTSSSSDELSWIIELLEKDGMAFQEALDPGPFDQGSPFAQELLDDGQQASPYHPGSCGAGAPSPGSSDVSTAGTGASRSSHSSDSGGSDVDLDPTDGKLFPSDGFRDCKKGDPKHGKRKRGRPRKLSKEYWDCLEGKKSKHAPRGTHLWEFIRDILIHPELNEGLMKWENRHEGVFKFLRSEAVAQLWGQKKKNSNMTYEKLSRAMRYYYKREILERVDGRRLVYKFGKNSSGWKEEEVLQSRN
The note with it: protein: recombinant; tags: N-terminal GST; dsDNA, one strand shown. In a few lines:
as §1

For another test, the target named is CRX (Homo sapiens, UniProt O43186 1-299). The note with it: protein: recombinant; tags: N-terminal GST; dsDNA, one strand shown. In a few lines: as §1
For the next test, the target named is ETV1 (Homo sapiens, UniProt P50549 1-477). The note with it: protein: recombinant; tags: N-terminal GST; dsDNA, one strand shown. In a few lines:
as §1

ETV5, sequence (P41161 whole entry): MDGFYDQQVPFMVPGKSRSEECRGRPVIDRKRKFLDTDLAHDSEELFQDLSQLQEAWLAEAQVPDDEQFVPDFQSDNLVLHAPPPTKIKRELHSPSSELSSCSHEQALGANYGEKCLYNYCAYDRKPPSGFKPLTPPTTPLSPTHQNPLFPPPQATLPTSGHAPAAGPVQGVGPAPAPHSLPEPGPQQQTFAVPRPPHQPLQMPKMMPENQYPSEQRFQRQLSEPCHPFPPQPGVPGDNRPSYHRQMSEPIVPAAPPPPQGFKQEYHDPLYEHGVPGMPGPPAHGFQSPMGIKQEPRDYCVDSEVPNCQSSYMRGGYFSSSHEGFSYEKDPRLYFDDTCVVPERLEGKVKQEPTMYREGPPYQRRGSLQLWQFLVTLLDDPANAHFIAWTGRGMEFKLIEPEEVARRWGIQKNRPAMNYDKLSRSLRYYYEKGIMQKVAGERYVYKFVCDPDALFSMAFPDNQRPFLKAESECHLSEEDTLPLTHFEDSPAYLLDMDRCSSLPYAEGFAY
HSF1, sequence (Q00613 whole entry): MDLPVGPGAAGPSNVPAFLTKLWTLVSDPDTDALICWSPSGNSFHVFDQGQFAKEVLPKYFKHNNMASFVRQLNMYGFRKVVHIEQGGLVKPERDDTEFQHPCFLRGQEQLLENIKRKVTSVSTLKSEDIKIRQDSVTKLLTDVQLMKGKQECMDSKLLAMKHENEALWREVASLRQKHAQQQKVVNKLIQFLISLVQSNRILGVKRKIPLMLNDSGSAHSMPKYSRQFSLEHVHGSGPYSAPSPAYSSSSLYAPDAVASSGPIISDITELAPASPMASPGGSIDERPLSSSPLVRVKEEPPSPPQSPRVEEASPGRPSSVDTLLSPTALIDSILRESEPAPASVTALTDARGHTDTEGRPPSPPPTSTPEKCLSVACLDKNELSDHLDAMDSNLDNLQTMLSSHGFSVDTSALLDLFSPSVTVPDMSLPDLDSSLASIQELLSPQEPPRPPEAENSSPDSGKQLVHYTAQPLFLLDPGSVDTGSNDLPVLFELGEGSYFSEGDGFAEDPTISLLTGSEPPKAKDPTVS
ELF1, sequence (P32519 whole entry): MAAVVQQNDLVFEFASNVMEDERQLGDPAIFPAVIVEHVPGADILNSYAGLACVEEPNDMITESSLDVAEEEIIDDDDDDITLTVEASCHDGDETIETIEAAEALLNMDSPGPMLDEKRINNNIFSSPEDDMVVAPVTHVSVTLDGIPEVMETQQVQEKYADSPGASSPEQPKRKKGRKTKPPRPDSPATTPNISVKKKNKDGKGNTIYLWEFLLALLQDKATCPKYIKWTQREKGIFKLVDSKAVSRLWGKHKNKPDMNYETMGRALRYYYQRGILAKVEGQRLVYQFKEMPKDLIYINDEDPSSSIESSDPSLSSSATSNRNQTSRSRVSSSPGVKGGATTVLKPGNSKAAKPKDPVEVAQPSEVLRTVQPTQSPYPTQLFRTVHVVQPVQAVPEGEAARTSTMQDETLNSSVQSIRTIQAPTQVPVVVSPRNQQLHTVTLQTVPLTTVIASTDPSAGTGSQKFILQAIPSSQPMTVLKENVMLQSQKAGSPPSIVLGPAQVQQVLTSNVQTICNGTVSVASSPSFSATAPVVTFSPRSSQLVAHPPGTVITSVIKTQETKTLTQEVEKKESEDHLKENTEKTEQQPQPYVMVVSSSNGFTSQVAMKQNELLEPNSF
ETV1, sequence (P50549 whole entry): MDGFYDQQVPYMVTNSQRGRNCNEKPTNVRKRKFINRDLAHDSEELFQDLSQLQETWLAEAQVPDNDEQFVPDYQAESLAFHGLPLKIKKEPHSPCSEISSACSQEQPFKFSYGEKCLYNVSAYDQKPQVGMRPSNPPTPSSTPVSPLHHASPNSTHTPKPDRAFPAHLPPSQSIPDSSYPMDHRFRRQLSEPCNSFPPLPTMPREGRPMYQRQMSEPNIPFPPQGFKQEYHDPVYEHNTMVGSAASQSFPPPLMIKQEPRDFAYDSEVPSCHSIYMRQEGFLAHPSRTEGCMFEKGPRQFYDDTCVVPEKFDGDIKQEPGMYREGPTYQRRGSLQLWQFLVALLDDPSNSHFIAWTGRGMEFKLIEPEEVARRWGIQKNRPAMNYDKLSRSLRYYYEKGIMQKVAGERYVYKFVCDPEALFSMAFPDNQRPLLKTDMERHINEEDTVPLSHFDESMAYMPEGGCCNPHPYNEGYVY
CRX, sequence (O43186 whole entry): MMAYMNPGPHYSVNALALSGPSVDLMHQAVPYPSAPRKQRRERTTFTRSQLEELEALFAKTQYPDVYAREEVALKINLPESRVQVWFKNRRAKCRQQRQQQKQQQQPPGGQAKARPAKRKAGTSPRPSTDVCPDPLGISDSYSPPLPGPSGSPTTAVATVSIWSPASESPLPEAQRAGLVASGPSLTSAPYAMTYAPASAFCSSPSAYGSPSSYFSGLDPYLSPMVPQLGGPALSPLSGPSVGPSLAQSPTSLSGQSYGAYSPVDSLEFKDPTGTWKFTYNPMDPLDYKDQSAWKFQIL
SPIB, sequence (Q01892 whole entry): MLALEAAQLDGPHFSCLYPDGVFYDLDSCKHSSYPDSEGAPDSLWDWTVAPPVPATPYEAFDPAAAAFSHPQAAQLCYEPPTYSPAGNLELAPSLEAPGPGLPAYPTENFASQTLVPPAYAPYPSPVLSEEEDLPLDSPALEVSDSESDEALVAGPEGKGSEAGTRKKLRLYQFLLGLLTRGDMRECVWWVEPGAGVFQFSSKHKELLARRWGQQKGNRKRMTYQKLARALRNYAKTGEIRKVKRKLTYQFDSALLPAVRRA
ELF4, sequence (Q99607 whole entry): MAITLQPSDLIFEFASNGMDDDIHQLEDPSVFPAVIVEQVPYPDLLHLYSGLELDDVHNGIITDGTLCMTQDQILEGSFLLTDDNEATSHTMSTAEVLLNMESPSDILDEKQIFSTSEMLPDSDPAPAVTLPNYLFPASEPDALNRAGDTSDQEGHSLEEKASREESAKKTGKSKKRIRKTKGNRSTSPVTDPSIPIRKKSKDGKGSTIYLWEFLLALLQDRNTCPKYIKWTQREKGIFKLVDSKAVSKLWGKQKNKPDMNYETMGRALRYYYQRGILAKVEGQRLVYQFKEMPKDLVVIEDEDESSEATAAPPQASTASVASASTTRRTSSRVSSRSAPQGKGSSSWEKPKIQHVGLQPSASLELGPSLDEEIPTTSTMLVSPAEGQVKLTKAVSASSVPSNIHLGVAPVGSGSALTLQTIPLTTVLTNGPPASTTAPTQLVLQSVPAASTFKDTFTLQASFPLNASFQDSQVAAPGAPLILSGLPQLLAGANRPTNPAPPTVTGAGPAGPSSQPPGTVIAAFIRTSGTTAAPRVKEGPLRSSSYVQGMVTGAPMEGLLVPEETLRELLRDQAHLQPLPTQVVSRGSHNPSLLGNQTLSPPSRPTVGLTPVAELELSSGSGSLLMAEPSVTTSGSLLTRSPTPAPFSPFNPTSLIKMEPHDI

CACATT: the binding signal is 1.3 fold enrichment (6-mer frequency, TF over GST control) in the test with FLI1; 1.16 fold enrichment (6-mer frequency, TF over GST control) in the test with ELK1; 1.2 fold enrichment (6-mer frequency, TF over GST control) with GABPA; 1.15 fold enrichment (6-mer frequency, TF over GST control) with ERG; 1.21 fold enrichment (6-mer frequency, TF over GST control) with ELF1; 1.23 fold enrichment (6-mer frequency, TF over GST control) with EHF. Further, the binding signal in the test with SPI1 was 1.14 fold enrichment (6-mer frequency, TF over GST control); with SPIB, 1.12 fold enrichment (6-mer frequency, TF over GST control); with ELK3, 1.13 fold enrichment (6-mer frequency, TF over GST control); with FEV, 1.18 fold enrichment (6-mer frequency, TF over GST control); in the test with ETV5, 1.19 fold enrichment (6-mer frequency, TF over GST control); with HSF1 it was 1.14 fold enrichment (6-mer frequency, TF over GST control). Also, the binding signal is 1.26 fold enrichment (6-mer frequency, TF over GST control) with SPIC; 1.16 fold enrichment (6-mer frequency, TF over GST control) in the test with ELF4; 1.13 fold enrichment (6-mer frequency, TF over GST control) with ELK4; 1.28 fold enrichment (6-mer frequency, TF over GST control) with ETV2; 1.43 fold enrichment (6-mer frequency, TF over GST control) in the test with ELF3; 1.06 fold enrichment (6-mer frequency, TF over GST control) in the test with CRX. In addition, the binding signal with ETV1 was 1.28 fold enrichment (6-mer frequency, TF over GST control).

The record behind these values is PMC7862700, “An all-to-all approach to the identification of sequence-specific readers for epigenetic DNA modifications on cytosine”.
